FBW7 act: human FBW7 E3 ligase activation, primary screen; Q969H0; AlphaScreen FBW7–phospho-cyclin E peptide binding, activator screen; normalized activity (activation), % at 26.1 µM; 650,000 tested, 0.13% active; in the data active = normalized activity above about 1.9%;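 also: purified mutant Fbw7 with reduced substrate affinity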
TEAD-YAP block: TEAD-YAP interaction inhibition. 640,000 tested, 1.4% active. inhibition, % at 9.12 µM. HEK-TIYL cells, TEAD-Gal4/YAP UAS-luciferase luminescence; in the data active = inhibition above about 32%
GPR151 ag: activates the human receptor GPR151 | Q8TDV0 | AID 1508602 | 650,000 tested, 1% active | PathHunter beta-arrestin GPR151 cells, luminescence | activation, % at 11.2 µM; in the data active = activation above about 4.9%
Target sequence (Q8TDV0 whole entry, looked up): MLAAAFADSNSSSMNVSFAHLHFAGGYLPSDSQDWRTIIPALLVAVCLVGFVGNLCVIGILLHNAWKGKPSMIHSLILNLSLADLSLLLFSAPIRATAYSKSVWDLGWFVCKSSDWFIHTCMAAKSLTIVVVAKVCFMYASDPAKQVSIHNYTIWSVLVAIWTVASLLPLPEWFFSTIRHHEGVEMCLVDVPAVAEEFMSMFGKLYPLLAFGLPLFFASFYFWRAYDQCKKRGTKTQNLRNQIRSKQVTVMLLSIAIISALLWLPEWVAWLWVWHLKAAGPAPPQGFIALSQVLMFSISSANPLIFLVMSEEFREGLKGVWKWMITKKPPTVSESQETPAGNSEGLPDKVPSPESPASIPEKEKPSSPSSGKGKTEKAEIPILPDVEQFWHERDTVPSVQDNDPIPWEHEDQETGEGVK
MITF primary: inhibitors of human MITF. inhibition, % at 2.6 µM. AID 1259374. AlphaScreen MITF homodimerization, bead proximity signal. 650,000 tested, 0.91% active. O75030; in the data active = inhibition above about 50%
Numbers stand for hits; 0 = inactive. This is a sample that favours compounds with a hit; in the whole collection about 3.4% have one here.

SMILES | FBW7 act | TEAD-YAP block | GPR151 ag | MITF primary
Cc1ncn(-c2ccc(Nc3ncc4cccc(-c5ccn[nH]5)c4n3)cc2)n1 | 0 | 33 | 0 | 0
CC(=O)Nc1cccc(-c2cnc3c(N4CCOCC4)nccn23)c1 | 0 | 79 | 0 | 0
FC(F)(F)c1nn2cc(-c3ccccc3)nc2s1 | 0 | 0 | 0 | 0
C=CCc1cccc(/C=N/NC(=O)c2ccccc2OC)c1O | 0 | 0 | 0 | 0
COc1ccc(-c2cc(C3CC3)nc(SCC(=O)c3ccc(Br)cc3)c2C#N)cc1 | 0 | 0 | 0 | 0
COc1ccc2cc(-c3[nH]ncc3CN3CCCO3)ccc2c1 | 0 | 0 | 0 | 0
COc1ccc(C(=O)Nc2noc3ccccc23)c(OC)c1 | 0 | 88 | 0 | 0
COc1cccc(NC(=O)CSc2nnc(-c3cccnc3)n2-c2ccccc2C)c1 | 0 | 0 | 0 | 0
Cc1cccc(C(=O)Nc2sc3c(c2C(=O)O)CCC3)c1 | 0 | 66 | 0 | 0
Cc1ccc([N+](=O)[O-])cc1N1C(=O)C2CC=C(Cl)CC2C1=O (stereo not drawn) | 0 | 0 | 0 | 0
Fc1ccc(-c2cc(NCCCN3CCOCC3)nc(-c3ccccn3)n2)cc1 | 0 | 0 | 0 | 0
NC(=O)COc1ccccc1OCC(N)=O | 0 | 0 | 0 | 0
COC(=O)c1cn(NC(=O)c2cc([N+](=O)[O-])ccc2F)c(=O)c2ccccc12 | 0 | 87 | 0 | 0
O=[N+]([O-])c1cccc(CN2CCN(Cc3cc(Br)ccc3O)CC2)c1 | 0 | 0 | 0 | 65.3
COc1cccc(/C=C2/SC(=Nc3ccc(C)cc3)NC2=O)c1 | 0 | 0 | 0 | 0
Cc1ccc2onc(CNC(=O)N3CCCC3)c2c1 | 0 | 0 | 0 | 0
CCCNc1nc(Nc2nc3ccccc3n2C)nc2c1ncn2-c1ccsc1 | 0 | 0 | 0 | 0
Cc1ccc(S(=O)(=O)N2CCc3ccccc32)cc1[N+](=O)[O-] | 0 | 56 | 0 | 0
COc1cccc(C(=O)N2CCN3C(=O)[C@H](Cc4ccccc4)NC(=O)[C@H]3C2)c1 | 0 | 0 | 0 | 0
COc1cccc(/C=N/NC(=S)Nc2cccc(F)c2)c1O | 0 | 40 | 0 | 58
CC(C(=O)OCC(=O)Nc1sccc1C#N)N1C(=O)c2ccccc2C1=O (stereo not drawn) | 0 | 0 | 0 | 0
COC(=O)C(C(=O)Nc1ccccc1C)C1CCCC1 (stereo not drawn) | 0 | 0 | 0 | 0
CS(=O)(=O)N1N=C(c2ccc(Br)cc2)CC1c1cc2ccccc2nc1Cl (stereo not drawn) | 0 | 0 | 0 | 0
Cc1ccc(NC(=O)Cc2nn(C)c(=O)c3ccccc23)cc1 | 0 | 42.4 | 0 | 0
COc1cc(CNc2ccc3c(c2)CCN3C(C)=O)cc(OC)c1OC | 0 | 67 | 0 | 0
SMILES | FBW7 act | TEAD-YAP block | GPR151 ag | MITF primary
O=C1CCCN1CCCNc1nc(NCCO)c2ncn(C3CCCCC3)c2n1 | 1.9 | 0 | 0 | 0
Cc1sc(NC(=S)NC(=O)CCc2ccccc2)c(C(N)=O)c1C | 0 | 50 | 0 | 0
O=C(Nc1ccc(N2CCCCC2)cc1)c1ccc(Br)o1 | 0 | 49 | 0 | 0
CCCCCNc1nc(OC(C(F)(F)F)C(F)(F)F)nc(OC(C(F)(F)F)C(F)(F)F)n1 | 0 | 0 | 0 | 0
COc1ccc2c(c1)c1c(n2Cc2ccccc2)CCCC1 | 0 | 0 | 0 | 0
Oc1ccc(CCNc2nc(N3CCN(c4ccccn4)CC3)nc3c2ncn3-c2ccsc2)cc1 | 0 | 52.9 | 0 | 0
c1cncc(-c2nc3c4ccccc4nc(NCCCN4CCCCCC4)n3n2)c1 | 0 | 69.1 | 0 | 0
Cc1cc(NC(=S)N(Cc2ccccc2)Cc2cccs2)ccc1Cl | 0 | 44 | 0 | 0
COc1ccc(CN2CCc3nnc(CNC(=O)c4ccccn4)n3CC2)c(OC)c1 | 0 | 0 | 0 | 0
O=C(O)c1cc(O)c(O)c(O)c1 | 0 | 0 | 0 | 76
COc1ccc(/C=C2\SC(=Nc3cccc(C)c3C)NC2=O)c(OC)c1 | 0 | 0 | 0 | 0
COC(=O)C1=CN(Cc2cccs2)C=C(C(=O)OC)C1c1cc(Cl)c(O)c(OC)c1 | 0 | 0 | 0 | 0
CCOc1ccc(N2C(=S)NC3c4ccccc4OC2(C)C3C(=O)Nc2ccc(Cl)cc2)cc1 (stereo not drawn) | 0 | 0 | 0 | 0
Cc1ccc(NC(=O)CNCc2cccs2)c(Br)c1 | 3.8 | 0 | 0 | 0
COc1ccc(OC)c(CNCc2ccco2)c1 | 0 | 0 | 0 | 0
O=C(Nc1cccc(O)c1)c1noc2c1CCc1ccccc1-2 | 0 | 87 | 0 | 0
